The supplement of paper PMC10849652
About 7,900 targets were measured; listed, in parts, are those with a hit and a random draw of the rest. About 0.6% of all pairs of compound and target were hits. Unmarked numbers belong to inactive results.

Tests used:
Assay in all cases: log2 fold change, soluble protein after heating vs DMSO (PISA); higher = thermal stabilisation; K562 cells, 10 uM, 30 min; active = over 0.2 and 3.5 SD of the protein, either way, in both replicates (recomputed)
[1] = compound: CC1=C(C=C(C=C1)NC(=O)C2=CC(=CC=C2)C(C)(C)C#N)NC3=CC4=C(C=C3)N=CN(C4=O)C
Summary of the method: (§1)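 Values are thermal stability changes relative to control samples and are taken from duplicates. They are stated as log2 fold changes. Before quantification by TMTpro 16plex LC-MS/MS with equalised channel sums, K562 cells at 2×10^6 cells/mL were treated with 10 μM compound for 30 min, heated in aliquots for 3 min across 48°C-58°C, pooled, extracted in PBS with 0.5% NP-40 at 4°C, and centrifuged at 21,000xg for 90 min to give the soluble supernatant.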

[2] = compound: CC1=C(C=C(C=C1)NC(=O)C2=CC(=CC=C2)N(C)C)NC(=O)C3=CC=C(C=C3)O
Summary of the method: as §1

[3] = compound: CC1=CC=C(C=C1)SC2=C3C=C(SC3=CN=C2)C(=O)N
Summary of the method: as §1

[4] = compound: CC1=NC(=CC=C1)C2=C(N=C(N2)C(C)(C)C)C3=CC4=NC=CN=C4C=C3
Summary of the method: as §1

Nexturastat A = compound: CCCCN(Cc1ccc(C(=O)NO)cc1)C(=O)Nc1ccccc1 [Nexturastat A]
Summary of the method: as §1

vemurafenib = compound: CCCS(=O)(=O)Nc1ccc(F)c(C(=O)c2c[nH]c3ncc(-c4ccc(Cl)cc4)cc23)c1F [vemurafenib]
Summary of the method: as §1

[5] = compound: CCCS(=O)(=O)Nc1ccc(F)c(C(=O)c2c[nH]c3ncc(Cl)cc23)c1F
Summary of the method: as §1

[6] = compound: CCCc1cc(C)[nH]c(=O)c1CNC(=O)c1cc(-c2ccnc(N3CCN(C)CC3)c2)cc2c1cnn2C(C)C
Summary of the method: as §1

givinostat = compound: CCN(CC)Cc1ccc2cc(COC(=O)Nc3ccc(C(=O)NO)cc3)ccc2c1 [givinostat]
Summary of the method: as §1

barasertib = compound: CCN(CCCOc1ccc2c(Nc3cc(CC(=O)Nc4cccc(F)c4)[nH]n3)ncnc2c1)CCOP(=O)(O)O [barasertib]
Summary of the method: as §1

[7] = compound: CC[C@@H]1C(=O)N(C)c2cnc(Nc3ccc(C(=O)NC4CCN(C)CC4)cc3OC)nc2N1C1CCCC1
Summary of the method: as §1

volasertib = compound: CC[C@@H]1C(=O)N(C)c2cnc(Nc3ccc(C(=O)N[C@H]4CC[C@H](N5CCN(CC6CC6)CC5)CC4)cc3OC)nc2N1C(C)C [volasertib]
Summary of the method: as §1

[8] = compound: CC[C@H](C)N1C=C(C2=C(C=C(C=C21)C3=CN=C(C=C3)N4CCNCC4)C(=O)NCC5=C(C=C(NC5=O)C)C)C
Summary of the method: as §1

epoxomicin = compound: CC[C@H](C)[C@@H](C(=O)N[C@@H]([C@@H](C)O)C(=O)N[C@@H](CC(C)C)C(=O)[C@]1(CO1)C)NC(=O)[C@H]([C@@H](C)CC)N(C)C(=O)C [epoxomicin]
Summary of the method: as §1

[9] = compound: CCn1c(C(=O)N(C2CC2)C2CC2)cc2c3c(ncn3C)c(Nc3cc(C)n(C)n3)nc21
Summary of the method: as §1

[10] = compound: CCn1cc(-c2ccnc3[nH]c(-c4cccc(CN(C)C)c4)cc23)c(-c2ccc(NC(=O)N(C)C)cc2)n1
Summary of the method: as §1

[11] = compound: CN(C)CC(=O)Nc1ccc2[nH]c(=O)c3ccccc3c2c1
Summary of the method: as §1

rosiglitazone = compound: CN(CCOC1=CC=C(C=C1)C[C@H]2C(=O)NC(=O)S2)C3=CC=CC=N3 (racemic) [rosiglitazone]
Summary of the method: as §1

[12] = compound: CN1C2=C(C3=C1C(=O)N(N=C3)CC4=CC(=CC=C4)N)SC(=C2)S(=O)C
Summary of the method: as §1

[13] = compound: CN1CCC(CNc2ccc3ncc(-c4cccc(OC(F)(F)F)c4)n3n2)CC1
Summary of the method: as §1

Chain of UniProt Q5JTJ3 (Q5JTJ3 whole entry, looked up): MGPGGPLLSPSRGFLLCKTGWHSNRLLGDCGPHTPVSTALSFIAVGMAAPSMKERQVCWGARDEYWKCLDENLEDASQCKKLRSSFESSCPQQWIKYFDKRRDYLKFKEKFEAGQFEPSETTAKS
Chain of UniProt Q9H444 (Q9H444 whole entry, looked up): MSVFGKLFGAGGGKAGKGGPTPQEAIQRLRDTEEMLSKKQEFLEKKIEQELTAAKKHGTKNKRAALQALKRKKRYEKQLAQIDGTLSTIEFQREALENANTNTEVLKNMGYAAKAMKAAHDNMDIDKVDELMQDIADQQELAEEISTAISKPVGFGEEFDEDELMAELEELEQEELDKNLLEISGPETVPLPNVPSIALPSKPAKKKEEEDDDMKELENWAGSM
Chain of UniProt Q9Y5S2 (Q9Y5S2 whole entry, looked up): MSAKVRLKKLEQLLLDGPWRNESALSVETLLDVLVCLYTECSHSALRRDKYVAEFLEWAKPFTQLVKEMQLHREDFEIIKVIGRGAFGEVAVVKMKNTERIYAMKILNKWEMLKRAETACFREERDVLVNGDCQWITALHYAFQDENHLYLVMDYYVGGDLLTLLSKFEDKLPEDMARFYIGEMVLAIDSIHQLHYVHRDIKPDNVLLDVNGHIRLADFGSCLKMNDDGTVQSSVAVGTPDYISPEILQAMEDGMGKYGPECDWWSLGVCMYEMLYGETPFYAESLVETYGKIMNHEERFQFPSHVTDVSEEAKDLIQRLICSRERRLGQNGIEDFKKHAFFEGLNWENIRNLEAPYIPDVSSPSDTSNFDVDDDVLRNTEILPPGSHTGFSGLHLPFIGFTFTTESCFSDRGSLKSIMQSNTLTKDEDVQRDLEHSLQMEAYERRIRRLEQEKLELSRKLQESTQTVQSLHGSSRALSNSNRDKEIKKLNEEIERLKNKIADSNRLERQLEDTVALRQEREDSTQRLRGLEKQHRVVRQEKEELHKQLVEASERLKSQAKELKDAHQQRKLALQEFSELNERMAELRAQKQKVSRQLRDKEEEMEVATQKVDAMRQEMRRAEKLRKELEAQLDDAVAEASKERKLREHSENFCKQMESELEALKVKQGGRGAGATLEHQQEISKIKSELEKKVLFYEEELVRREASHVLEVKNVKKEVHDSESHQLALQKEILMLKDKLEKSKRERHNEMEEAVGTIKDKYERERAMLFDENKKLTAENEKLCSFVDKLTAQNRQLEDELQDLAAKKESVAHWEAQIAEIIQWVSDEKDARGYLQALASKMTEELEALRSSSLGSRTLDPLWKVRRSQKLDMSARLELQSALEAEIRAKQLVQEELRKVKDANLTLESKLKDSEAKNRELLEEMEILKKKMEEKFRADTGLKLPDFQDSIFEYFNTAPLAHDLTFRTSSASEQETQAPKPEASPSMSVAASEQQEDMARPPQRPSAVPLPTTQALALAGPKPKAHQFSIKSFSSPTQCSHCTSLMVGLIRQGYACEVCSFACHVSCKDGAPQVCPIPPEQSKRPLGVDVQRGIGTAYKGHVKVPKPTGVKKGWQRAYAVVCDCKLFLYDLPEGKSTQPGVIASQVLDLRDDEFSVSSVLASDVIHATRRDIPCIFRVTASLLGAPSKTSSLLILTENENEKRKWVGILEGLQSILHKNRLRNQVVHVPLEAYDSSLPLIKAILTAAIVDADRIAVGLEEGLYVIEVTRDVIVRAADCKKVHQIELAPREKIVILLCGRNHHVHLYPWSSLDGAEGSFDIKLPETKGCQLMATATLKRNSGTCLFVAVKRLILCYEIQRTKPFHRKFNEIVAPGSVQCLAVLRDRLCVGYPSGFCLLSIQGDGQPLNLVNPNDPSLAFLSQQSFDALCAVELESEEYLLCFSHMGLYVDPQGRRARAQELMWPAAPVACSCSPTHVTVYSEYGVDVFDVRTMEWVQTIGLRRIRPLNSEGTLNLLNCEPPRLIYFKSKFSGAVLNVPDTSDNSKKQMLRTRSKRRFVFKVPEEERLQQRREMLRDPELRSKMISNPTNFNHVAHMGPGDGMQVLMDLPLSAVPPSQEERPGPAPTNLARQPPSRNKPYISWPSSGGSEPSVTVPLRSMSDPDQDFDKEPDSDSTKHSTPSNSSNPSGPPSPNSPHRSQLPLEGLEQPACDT
Chain of UniProt Q7L3B6 (Q7L3B6 whole entry, looked up): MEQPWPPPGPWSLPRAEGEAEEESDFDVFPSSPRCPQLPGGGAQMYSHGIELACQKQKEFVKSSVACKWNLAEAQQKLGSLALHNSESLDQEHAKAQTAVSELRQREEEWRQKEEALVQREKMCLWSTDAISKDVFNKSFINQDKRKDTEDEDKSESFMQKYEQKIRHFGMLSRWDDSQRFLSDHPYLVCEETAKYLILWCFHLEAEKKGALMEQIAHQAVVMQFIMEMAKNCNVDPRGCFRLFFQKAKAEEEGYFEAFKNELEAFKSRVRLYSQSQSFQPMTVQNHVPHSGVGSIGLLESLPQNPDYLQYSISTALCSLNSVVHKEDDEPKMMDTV
Chain of UniProt Q14677 (Q14677 whole entry, looked up): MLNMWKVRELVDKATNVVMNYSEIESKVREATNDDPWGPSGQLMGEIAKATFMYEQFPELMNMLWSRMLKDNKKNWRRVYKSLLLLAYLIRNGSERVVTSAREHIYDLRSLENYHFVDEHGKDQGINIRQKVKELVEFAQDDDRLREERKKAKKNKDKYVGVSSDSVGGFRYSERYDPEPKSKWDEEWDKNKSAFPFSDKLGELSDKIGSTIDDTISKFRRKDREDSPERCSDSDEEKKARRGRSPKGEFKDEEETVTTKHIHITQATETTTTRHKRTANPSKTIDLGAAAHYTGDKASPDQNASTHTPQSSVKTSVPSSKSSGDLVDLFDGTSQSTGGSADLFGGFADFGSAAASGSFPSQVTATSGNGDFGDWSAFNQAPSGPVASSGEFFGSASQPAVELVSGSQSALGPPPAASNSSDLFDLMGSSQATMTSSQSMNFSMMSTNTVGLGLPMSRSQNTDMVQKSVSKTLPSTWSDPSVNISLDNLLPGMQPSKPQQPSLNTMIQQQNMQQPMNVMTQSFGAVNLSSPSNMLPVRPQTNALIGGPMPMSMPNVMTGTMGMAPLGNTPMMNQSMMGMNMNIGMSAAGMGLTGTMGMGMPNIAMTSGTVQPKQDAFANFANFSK
Chain of UniProt P19784 (P19784 whole entry, looked up): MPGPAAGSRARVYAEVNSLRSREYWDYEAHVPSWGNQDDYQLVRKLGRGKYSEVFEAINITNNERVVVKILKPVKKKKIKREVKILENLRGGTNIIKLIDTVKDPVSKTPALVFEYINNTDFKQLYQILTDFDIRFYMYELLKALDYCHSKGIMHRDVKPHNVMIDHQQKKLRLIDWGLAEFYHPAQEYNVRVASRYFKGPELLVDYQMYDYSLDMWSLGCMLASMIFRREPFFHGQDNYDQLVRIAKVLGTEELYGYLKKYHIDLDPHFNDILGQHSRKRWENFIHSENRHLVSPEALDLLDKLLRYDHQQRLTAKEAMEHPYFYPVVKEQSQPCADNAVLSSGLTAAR
Chain of UniProt Q8N163 (Q8N163 whole entry, looked up): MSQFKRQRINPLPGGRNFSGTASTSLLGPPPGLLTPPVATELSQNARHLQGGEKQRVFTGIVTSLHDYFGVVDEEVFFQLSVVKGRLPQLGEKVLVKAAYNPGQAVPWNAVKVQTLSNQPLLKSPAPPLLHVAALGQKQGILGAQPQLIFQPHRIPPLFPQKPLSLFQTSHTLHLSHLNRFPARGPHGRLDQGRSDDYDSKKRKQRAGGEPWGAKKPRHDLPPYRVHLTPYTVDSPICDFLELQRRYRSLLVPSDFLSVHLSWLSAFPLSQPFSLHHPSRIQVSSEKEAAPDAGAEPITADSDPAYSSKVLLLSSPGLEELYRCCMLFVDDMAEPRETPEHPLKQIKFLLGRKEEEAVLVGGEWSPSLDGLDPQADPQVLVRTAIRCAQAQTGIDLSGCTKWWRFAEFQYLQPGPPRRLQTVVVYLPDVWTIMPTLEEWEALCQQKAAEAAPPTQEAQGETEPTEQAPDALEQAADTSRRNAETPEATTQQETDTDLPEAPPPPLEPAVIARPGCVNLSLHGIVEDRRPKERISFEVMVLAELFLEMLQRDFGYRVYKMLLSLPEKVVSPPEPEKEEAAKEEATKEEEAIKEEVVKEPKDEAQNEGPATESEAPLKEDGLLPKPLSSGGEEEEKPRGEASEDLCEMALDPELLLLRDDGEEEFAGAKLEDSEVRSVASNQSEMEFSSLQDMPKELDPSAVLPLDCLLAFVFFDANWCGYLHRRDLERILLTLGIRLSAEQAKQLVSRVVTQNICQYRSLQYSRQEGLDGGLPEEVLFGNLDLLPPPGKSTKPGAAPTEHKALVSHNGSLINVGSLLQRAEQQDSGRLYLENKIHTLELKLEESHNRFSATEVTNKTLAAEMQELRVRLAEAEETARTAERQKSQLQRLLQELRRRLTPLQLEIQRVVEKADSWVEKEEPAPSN
Chain of UniProt Q9Y6H1 (Q9Y6H1 whole entry, looked up): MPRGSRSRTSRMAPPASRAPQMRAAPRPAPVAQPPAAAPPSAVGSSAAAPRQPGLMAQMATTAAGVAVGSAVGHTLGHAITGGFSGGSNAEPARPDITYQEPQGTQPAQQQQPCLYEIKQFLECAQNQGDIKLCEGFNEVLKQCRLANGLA

Row | Target | log2 fold change [1] | log2 fold change [2] | log2 fold change [3] | log2 fold change [4] | log2 fold change (Nexturastat A) | log2 fold change (vemurafenib) | log2 fold change [5] | log2 fold change [6] | log2 fold change (givinostat) | log2 fold change (barasertib) | log2 fold change [7] | log2 fold change (volasertib) | log2 fold change [8] | log2 fold change (epoxomicin) | log2 fold change [9] | log2 fold change [10] | log2 fold change [11] | log2 fold change (rosiglitazone) | log2 fold change [12] | log2 fold change [13]
1 | CDC42BPB (UniProt Q9Y5S2) | -0.073 | -0.07 | -0.034 | -0.072 | 0.052 | -0.046 | -0.034 | 0.079 | -0.096 | -0.087 | 0.171 | 0.051 | -0.105 | -0.065 | 0.008 | 0.062 | 0.046 | 0.049 | 0.048 | -0.195
2 | CHMP4B (UniProt Q9H444) | 0.181 | 0.008 | -0.073 | 0.007 | -0.04 | -0.036 | -0.126 | -0.02 | -0.061 | 0.001 | -0.05 | 0.062 | -0.044 | -0.008 | 0.043 | -0.065 | -0.053 | -0.031 | -0.057 | -0.033
3 | CDC37L1 (UniProt Q7L3B6) | 0.035 | 0.001 | -0.054 | -0.021 | -0.028 | -0.008 | 0.019 | 0.063 | 0.044 | 0.063 | -0.14 | -0.199 | 0.059 | 0.029 | 0.02 | 0.091 | -0.054 | 0.005 | 0.001 | -0.048
4 | CLINT1 isoform 3 (UniProt Q14677) | -0.082 | -0.001 | -0.094 | -0.09 | 0.122 | -0.049 | -0.073 | -0.019 | -0.01 | -0.047 | 0.17 | 0.047 | -0.01 | -0.038 | -0.006 | 0.042 | -0.06 | -0.055 | 0.075 | 0.259 (active)
5 | CSNK2A2 (UniProt P19784) | -0.037 | 0.009 | 0.021 | 0.005 | 0.004 | 0 | 0.08 | -0.035 | 0.03 | 0.003 | -0.053 | -0.122 | 0.028 | 0.029 | 0.01 | -0.043 | -0.006 | 0.066 | -0.038 | -0.244 (active)
6 | COA6 isoform 2 (UniProt Q5JTJ3) | -0.054 | -0.012 | 0.767 (active) | 0.036 | 0.007 | -0.041 | -0.009 | -0.089 | -0.02 | -0.042 | 0.045 | 0.04 | -0.004 | 0.079 | -0.069 | 0.045 | -0.023 | -0.055 | -0.16 | 0.022
7 | CHCHD2 (UniProt Q9Y6H1) | 0.019 | -0.037 | 0.282 | 0.004 | -0.047 | -0.028 | -0.019 | -0.09 | -0.042 | 0.008 | 0.04 | 0.103 | -0.034 | 0.026 | -0.027 | -0.055 | -0.004 | 0.04 | -0.058 | 0.044
8 | CCAR2 isoform 2 (UniProt Q8N163) | 0.032 | -0.048 | -0.017 | 0.001 | 0 | 0.042 | 0.05 | 0.28 | 0.144 | 0.026 | -0.08 | -0.343 (active) | 0.031 | -0.018 | -0.057 | -0.025 | 0.044 | 0.047 | 0.003 | -0.145
